# Screens from PubChem.
# FLuc inh = qHTS Assay for Inhibitors of Firefly Luciferase; Luciferin 4-monooxygenase (Photinus pyralis), P08659; purified firefly luciferase, luminescence, 8 min; Potency, µM (titrated, usually from 57.1 µM), without a hit: top-dose activity change, negative = inhibition, usual class: inhibitors; hit rate 2.2% among 72,000; AID 411, 2009; also: % is scaled to controls: 0 for no effect and ±100 for the full control effect; nearly all actives have a fitted effect of over 40% in size
#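 Titration-based qHTS; buffer 50 mM imidazole pH 7.2, 50 mM KCl, 7 mM MgCl2, 10 uM ATP, 0.01% Tween 20, 0.05% BSA; luciferase/luciferin detector mix added after compound; 8 min, ambient; luminescence.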
# HEK293 cAMP cs = qHTS Assay for Agonists of the Thyroid Stimulating Hormone Receptor: Activators of Intracellular cAMP Concentrations in Parental HEK 293; parental HEK293 CNG cAMP sensor, membrane potential fluorescence; Potency, µM (titrated, usually from 57.1 µM), for the others: top-dose activation, hits mostly activators; hit rate 2.5% among 73,000; also: % of control where 0% means no effect; nearly all actives have a fitted effect of over 55% in size
#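 Parental HEK 293 cells stably expressing a modified CNG channel (no TSHR) report cAMP rise as membrane depolarization. Membrane potential dye with 100 uM RO 20-1724 was loaded for 60 min at room temperature, then compound added for 30 min; fluorescence read at 590 nm.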
# ERK AVP block = qHTS Assay for Inhibitors of the ERK Signaling Pathway using a Homogeneous Screening Assay | HEK293-V1b, vasopressin-stimulated pERK AlphaScreen | Potency, µM (highest dose often 57.5 µM), for the others: at the top dose activity, negative = inhibition, usual class: inhibitors | hit rate 0.99% among 72,000 | AID 995, 2007; also: % is scaled to controls: 0 for no effect and ±100 for the full control effect; nearly all actives have a fitted effect of over 55% in size
#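 HEK293 cells stably expressing V1b receptor, seeded overnight in 1% FBS, were treated with compounds for 30 min at 37C, then stimulated 5 min with 25 nM vasopressin; phospho-ERK read by AlphaScreen SureFire after lysis.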
# PK Bst = Pyruvate Kinase. hit rate 1.2% among 51,000. purified pyruvate kinase, luminescence ATP production; ribose 5-phosphate activator present at AC10. Potency, µM; in the data active = potency below about 11 µM; inconclusive = mostly about 12 µM to 25 µM;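 the screen sought inhibitors and activators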;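 also: scaled between full activation by ribose 5 phosphate and full inhibition by luteolin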
# Tau filament bind = qHTS Assay for Tau Filament Binding; recombinant tau filaments, thioflavin S fluorescence, 15 h; filaments grown with octadecylsulfate alongside compound; AID 596, 2007; hit rate 2% among 71,000; Potency, µM (titrated, usually from 57.1 µM), for inactives: at the highest dose activity change, negative = inhibition; Microtubule-associated protein tau (Homo sapiens), P10636;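 also: % is scaled to controls: 0 for no effect and ±100 for the full control effect; actives lower thioflavin S fluorescence by blocking filaments or displacing dye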
#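 His-tagged recombinant human tau (exons 2, 3, 10; 1 uM final) fibrillized with 30 uM sodium octadecylsulfate, 15 h at 37 C, in pH 7.4 HEPES buffer with 10 uM thioflavine S and 5 mM DTT. Reduced ThS fluorescence (450/510 nm) marks activity.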
# TSHR ag = qHTS Assay for Agonists of the Thyroid Stimulating Hormone Receptor. hit rate 0.48% among 73,000. Potency, µM (series often up to 57.1 µM), for inactives: at the top dose activation, most hits filed as activators. HEK293-CNG-TSHR cells (CNG channel as cAMP sensor), membrane potential dye, cAMP. AID 926, 2007; active = well fitted activation curve with a large enough effect in the main read-out, with a control signal flat, not every such curve was filed as active; inconclusive = small, poorly fitted or top-dose-only effect, or a change in a side signal; inactive = no such curve, though single readings can be large or run the other way; % of control where 0% means no effect;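 also: the control signal comes from parental cells without the receptor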
# Target sequence (P16473 whole entry, looked up): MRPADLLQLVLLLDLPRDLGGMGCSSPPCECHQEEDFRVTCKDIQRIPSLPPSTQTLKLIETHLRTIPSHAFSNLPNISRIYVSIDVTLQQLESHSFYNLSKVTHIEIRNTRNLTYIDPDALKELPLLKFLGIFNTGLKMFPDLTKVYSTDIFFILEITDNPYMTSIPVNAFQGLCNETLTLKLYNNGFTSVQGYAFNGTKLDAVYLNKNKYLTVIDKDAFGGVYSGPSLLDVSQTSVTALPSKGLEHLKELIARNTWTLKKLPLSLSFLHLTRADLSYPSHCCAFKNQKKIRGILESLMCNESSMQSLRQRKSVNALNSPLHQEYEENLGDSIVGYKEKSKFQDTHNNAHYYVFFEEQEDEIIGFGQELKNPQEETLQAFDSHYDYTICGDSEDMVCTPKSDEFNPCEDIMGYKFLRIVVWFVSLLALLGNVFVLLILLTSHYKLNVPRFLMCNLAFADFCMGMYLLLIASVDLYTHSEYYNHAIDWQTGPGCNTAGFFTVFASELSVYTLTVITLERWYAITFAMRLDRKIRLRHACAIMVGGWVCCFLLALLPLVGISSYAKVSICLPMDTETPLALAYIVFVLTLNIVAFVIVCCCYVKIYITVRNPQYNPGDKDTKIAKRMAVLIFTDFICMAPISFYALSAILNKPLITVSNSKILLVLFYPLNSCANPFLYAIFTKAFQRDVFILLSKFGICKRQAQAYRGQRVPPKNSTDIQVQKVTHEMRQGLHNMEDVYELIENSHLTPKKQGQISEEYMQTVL
#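 HEK 293 cells stably expressing TSHR and a modified CNG channel, with CNG-only parental cells as counterscreen, were preloaded 60 min at room temperature with membrane potential dye containing 100 uM RO 20-1724. Compound exposure was 30 min, and depolarization was read as fluorescence at 590 nm.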
# Numbers without * were called inactive; i = inactive; ? = inconclusive; nt = no result shown; [ ] = remark or other dose. Hits are enriched below; roughly 7.2% of the tested compounds scored in any of these assays. Unless noted, calls follow the shape of the dose curve; as a rule, active = well fitted curve in the direction sought with a large enough effect; inconclusive = small, poorly fitted or top-dose-only effect, or another doubt; inactive = no such curve, though single readings can be large; an effect the other way counts as inactive or inconclusive. Potency is read from the fitted curve at half-maximal effect.
SMILES,FLuc inh,HEK293 cAMP cs,ERK AVP block,PK Bst,Tau filament bind,TSHR ag
CSc1ncnc2c1ncn2CC(=O)[C@H]1CC[C@H]2[C@H]3CCC4=CC(=O)CC[C@@]4(C)[C@@H]3CC[C@@]12C,0%[11.4 µM],1%[11.4 µM],4µM*,nt,64%[11.4 µM],10%[11.4 µM]
O=C(Nc1ccc(Cl)cn1)c1cc2ccccc2o1,7.9µM*,?,-17%,?,5%,?
Cc1ccc(C2NC(=O)NC3=C2CCc2ccccc23)cc1 (stereo not given),13µM*,2%,-18%,?,20µM*,9%
COCCN(CCOC)c1nc(C)nc2c1nc(-c1ccccc1)n2CC1CCN(C)CC1,nt,23%,-15%,nt,12%,9%
CCOC(=O)c1ccccc1NC(=O)CSc1nnc(COc2ccccc2)n1CC,3%,16µM*,-17%,>57,20%,?
CCOC(=O)C1=C(C)NC2=C(C(=O)CCC2)C1c1cccnc1 (stereo not given),-2%,4%,-8%,>57,-4%,4%
O=C(Nc1ccc(NC(=O)c2ccco2)nc1)c1cccnc1,25µM*,6%,-26%,nt,6%,-1%
N#Cc1ccc2ccn(CC(=O)NC3CCCCC3)c2c1,2%,16µM*,1%,>57,2%,?
CCCCC(CC)COC(=O)C(C#N)=C(c1ccccc1)c1ccccc1 (stereo not given),nt,26%,34%,nt,32µM*,12%
c1ccc(-c2nc(N3CCCCCC3)nc(-n3ccnc3)n2)cc1,3%,30%,39%,>57,18%,4µM*
c1ccc2[nH]c(-c3ccnc4ccccc34)nc2c1,-13%,-5%,?,nt,-19%,-1%
c1ccc(CSc2nnnn2-c2cccc3ccccc23)nc1,3%,6%,-17%,7.4*,6%,4%
O=S(=O)(c1ccccc1)N1CCC2(CCN(Cc3ccncc3)CC2)CC1,-2%[11.4 µM],41%,8%,nt,8%,nt
COC(=O)c1cccc(Nc2cc(C)nc(-c3ccccc3O)n2)c1,-2%[25.5 µM],nt,nt,>26,nt,nt
CC(C)CN1C(=O)c2ccc(C(=O)Nc3ccncc3)cc2C1=O,-2%,14%,?,>57,-13%,12%
Clc1ccc2nc(NC3=NCN(CCN4CCOCC4)CN3)nc(-c3ccccc3)c2c1,1%,?,-5%,>57,7.9µM*,?
O=C(Cn1nnc2c(cnn2-c2ccccc2)c1=O)N1CCN(c2ccccc2F)CC1,2%,10%,10%,>57,?,7%
CO[C@]1(C2=NCCN2)COc2ccccc2O1,0%,3%,6%,nt,?,2%
CCN(CC)CCn1c(-c2ccccc2)nc2c(NCCOC)nc(C)nc21,nt,18%,-25%,nt,17%,4%
COc1ccccc1CNc1ncnc2ccc(-c3ccoc3)cc12,-2%[2.29 µM],20µM*,?,nt,53%,?
CCN(CC)c1ccc2cc(C(=O)Nc3cccnc3N3CCOCC3)c(=O)oc2c1,0%,4%,-12%,>57,297%,1%
COc1ccc(-c2c(O)c3c(OC)c4c(cc3oc2=O)OC(C)(C)C=C4)cc1,nt,nt,24%,nt,nt,nt
O=C(NCc1ccccn1)C1CCN(S(=O)(=O)c2cccs2)CC1,1%,1%,-8%,>57,-2%,-2%
Cc1cc(C(=O)CSc2nnnn2-c2ccc(O)cc2)c(C)n1Cc1ccc2c(c1)OCO2,1%,?,14%,>57,134%,?
CC[C@H]1CC[C@H]2[C@@H]3CC=C4C[C@H](OC(C)=O)[C@@H](N)C[C@@]4(C)[C@H]3CC[C@@]12C,2%[11.4 µM],-9%[11.4 µM],-15%[11.5 µM],nt,11%[11.4 µM],-2%[11.4 µM]
SMILES,FLuc inh,HEK293 cAMP cs,ERK AVP block,PK Bst,Tau filament bind,TSHR ag
COc1cc(OC)cc(C(=O)Nn2c(C)nc3ccccc3c2=O)c1,1%,6%,14%,>57,0%,7%
CC(C)CN1C(=O)c2ccc(C(=O)Nc3nccs3)cc2C1=O,13µM*,-3%,-22%,nt,-25%,-21%
CC1C(NC(=O)/C(=N/OC(C)(C)C(=O)O)c2csc(N)n2)C(=O)N1S(=O)(=O)O (stereo not given),nt,nt,1%,nt,nt,nt
Nc1nc(CSc2ccccn2)nc(Nc2ccccc2)n1,20µM*,?,-20%,nt,0%,?
COC(=O)c1cccc(CSc2nnc(-c3ccco3)n2-c2ccccc2)c1,0%,20µM*,4%,>57,22%,?
COc1ccc(C(=O)Nc2ccc(-c3cn4ccsc4n3)cc2)cc1S(=O)(=O)N1CCOCC1,-3%,-12%,6%,>57,59%,-4%
O=C(O)CCc1nn2cc(-c3ccccc3)nc2[nH]c1=O,-1%[25.5 µM],nt,nt,>26,nt,nt
Cn1cc(-c2nc3cnc(N4CCOCC4)nc3n(CCC#N)c2=O)c2ccccc21,1%[11.4 µM],20%,-16%,nt,i,1%
CCOc1ccc(NCC(=O)Nc2ccc(C)cc2C)cc1,2%,1%,-10%,>57,32µM*,-1%
CC(=O)N1CCC2(CC1)CCN(c1cccc(-c3ccccc3)c1)CC2,0%[11.4 µM],9%,?,nt,-7%,19%
Nc1ncnc2nc(N3CCN(CCO)CC3)[nH]c12,3%[11.4 µM],?,3%[11.5 µM],nt,6%[11.4 µM],?
CCCCCCOC(=O)C(C#N)c1nc2ccccc2nc1N1CCCCC1 (stereo not given),4%,15%,-6%,>57,-10%,3%
Nc1cccc(-c2nc3ccc(N)cc3s2)c1,1µM*,-6%,-18%,0.71*,?,-8%
COc1ccc(CNc2ccnc(-c3ccc(C(=O)N(C)C)cc3)n2)c(OC)c1,1%[2.29 µM],0.79µM*,4%,nt,5%,?
CCOC(=O)c1ccc(NC(=O)CCc2nc(-c3cccc(C)c3)no2)cc1,2%,30%,25µM*,>57,153%,-7%[11.4 µM]
O=C(Cc1cc(=O)[nH]c(=O)[nH]1)N1CCC(Cc2ccccc2)CC1,10µM*,4%,nt,nt,25µM*,-18%
Cc1ccccc1-n1nnnc1SCc1csc(-c2ccccc2)n1,6%,3.2µM*,7%,>57,14%,?
COc1ccc2c(c1)sc1nc(-c3ccccc3)cn12,0.063µM*,?,-10%,0.055*,131%,?
COc1ccccc1-c1cc(C(=O)N2CCc3ccccc3C2)no1,-10%,23%,-11%,nt,113%,23%
CC(C)C(=O)Nc1ccc(-c2nc3cccnc3o2)cc1,5µM*,0%,-18%,nt,8%,-8%
Oc1oc(-c2ccco2)nc1C=Nc1ccccc1,16µM*,-5%,-7%,i,-3%,-10%
COCCN(CCOC)c1nc(C)nc2c1nc(-c1ccccc1)n2CCN(C)C,nt,?,-16%,nt,6%,?
COc1ccc(N2CCN(C(=O)C(C)(C)Oc3ccc(Cl)cc3)CC2)cc1,-3%,6%,?,nt,13µM*,-6%
O=C(NC1=NCCS1)c1ccc2c(c1)C(=O)N(Cc1ccco1)C2=O,1%,0%,-13%,>57,0%,24%
CCNc1nc(CC)nc2c1oc1ccccc12,-3%,7%,-17%,5*,4%,11%
